{
  "source": "PubChem BioAssay",
  "note": "Records with an inconclusive call do not appear. Activity calls are given as the source filed them.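 The calls were made as follows, unless noted: active = viability at or below 27.92% in each of two runs, the all-compound median minus 4 SD; inconclusive = no clear call, values can overlap the other calls; inactive = the rest.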",
  "data": [
    {"experiment": "viability of HCT116 without oncogenic beta-catenin – human colon tumor cells, pilot screen (AID 823;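 active = cell viability at or below a set limit in both duplicate runs, the limit being the all-compound median minus 4 SD, cut at about 23% in these data, passing the limit was not always enough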;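 also: 0% = wells killed by 20 µM Hyamine and 100% = untreated DMSO cell wells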)", "details": "HCT116 beta-catenin knockout viability, CellTiter-Glo, 60 h; at 10 µM; hits give low values", "values": [
      {"smiles": "COC(=O)CN(c1ccccc1)S(=O)(=O)c1ccccc1", "viability": "101% (inactive)"},
      {"smiles": "CCCC(c1c(C)n(C)n(-c2ccccc2)c1=O)c1c(C)n(C)n(-c2ccccc2)c1=O", "viability": "90.2% (inactive)"},
      {"smiles": "O=C(Cn1cc2c(n1)CCCCC2)NCc1ccccn1", "viability": "95.6% (inactive)"},
      {"smiles": "CC(C)n1c(CCCO)nc2ccccc21", "viability": "95.7% (inactive)"},
      {"smiles": "O=C(CCCCCN1C(=O)C2C3C=CC(C3)C2C1=O)Nc1nccs1", "note": "(stereo not given)", "viability": "100% (inactive)"},
      {"smiles": "O=C(CSc1nc(-c2ccccc2)c(-c2ccccc2)o1)N1CCOCC1", "viability": "90.2% (inactive)"},
      {"smiles": "Cc1ccc2c(c1)c1c(n2CC(O)Cn2c(C)nc3ccccc32)C(=O)CCC1", "note": "(stereo not given)", "viability": "59.2% (inactive)"},
      {"smiles": "O=C(Cn1ncc2c(=O)oc3ccccc3c21)N1CCCN(Cc2ccccc2F)C1", "viability": "101% (inactive)"},
      {"smiles": "Cc1cccc(N2CCN(S(C)(=O)=O)CC2)c1C", "viability": "108% (inactive)"},
      {"smiles": "CCOC(=O)c1c(NC(=O)C2CCCN2S(=O)(=O)c2cccc3nsnc23)sc(C)c1C", "note": "(stereo not given)", "viability": "74% (inactive)"},
      {"smiles": "COc1ccc(C2N3CC4(C)CN2CC(C)(C3)C4)cc1OC", "note": "(stereo not given)", "viability": "105% (inactive)"},
      {"smiles": "Cc1ccc(C)c(SCC(=O)OCC(=O)c2ccco2)c1", "viability": "88.9% (inactive)"},
      {"smiles": "COc1ccc(-c2nc(CS(=O)(=O)CC(=O)Nc3ccc(Cl)cc3)c(C)o2)cc1", "viability": "48.5% (inactive)"},
      {"smiles": "CC(=O)c1ccc(-n2nncc2C)cc1", "viability": "108% (inactive)"},
      {"smiles": "CN(C)C(=O)CSc1nnc(-c2cccnc2)n1-c1ccccc1", "viability": "98.6% (inactive)"},
      {"smiles": "CC1CN(C(=O)c2cc3ccccc3oc2=O)CC(C)O1", "note": "(stereo not given)", "viability": "98.4% (inactive)"},
      {"smiles": "COc1cccc(/C=C2\\N=C(SC)SC2=O)c1OC", "viability": "89.8% (inactive)"},
      {"smiles": "COc1ccc(OC)c(N(CC(=O)O)S(=O)(=O)c2ccc(OC)c(OC)c2)c1", "viability": "98.9% (inactive)"},
      {"smiles": "O=C(c1ccc(Br)o1)N1CCN=C1SCc1cccnc1", "viability": "90.4% (inactive)"},
      {"smiles": "CCc1n[nH]c2c1/C(=N\\O)CC(C)(C)C2", "viability": "99.4% (inactive)"},
      {"smiles": "CC(=O)C1C(c2ccccc2Cl)NC(=O)NC1(O)C(F)(F)F", "note": "(stereo not given)", "viability": "112% (inactive)"},
      {"smiles": "CCC(C)NC(=O)CN(c1ccc2c(c1)OCO2)S(=O)(=O)c1c(C)n[nH]c1C", "note": "(stereo not given)", "viability": "107% (inactive)"},
      {"smiles": "CCOCCn1c(CN(Cc2ccccc2)Cc2ccccc2)nc2c1c(=O)n(C)c(=O)n2C", "viability": "64.7% (inactive)"},
      {"smiles": "COc1ccc(CN2CCN(c3cccc(C)c3C)CC2)cc1OC", "viability": "51.8% (inactive)"},
      {"smiles": "CCCc1cc(C(=O)N(C2CCCCC2)C2CCCCC2)no1", "viability": "74.5% (inactive)"},
      {"smiles": "CCCCNC(=O)c1cc(-c2ccc(OC)c(OC)c2)on1", "viability": "104% (inactive)"},
      {"smiles": "O=C(Cn1cnc2c(nnn2-c2ccccc2)c1=O)N1CCCc2ccccc21", "viability": "101% (inactive)"},
      {"smiles": "CCCCOC(=O)Nc1ccc(N2CCOCC2)cc1", "viability": "98.2% (inactive)"},
      {"smiles": "Cc1nc(-c2ccc(S(=O)(=O)N3CCCCCC3)cc2)cs1", "viability": "90.8% (inactive)"},
      {"smiles": "Cc1ccc(-n2c(SCC(N)=O)nc3c([nH]c4ccccc43)c2=O)cc1", "viability": "91.3% (inactive)"},
      {"smiles": "CCOC(=O)N1CCC(NC(=O)c2ccc3snnc3c2)CC1", "viability": "98.5% (inactive)"},
      {"smiles": "CN(CC(=O)NC1CCCc2ccccc21)S(=O)(=O)c1ccc2c(c1)c(=O)n(C)c(=O)n2C", "note": "(stereo not given)", "viability": "95.3% (inactive)"},
      {"smiles": "COc1ccc(C2C(C(=O)NC(C)C)c3ccccc3C(=O)N2C)cc1OC", "note": "(stereo not given)", "viability": "105% (inactive)"},
      {"smiles": "CCOC(=O)c1sc(NC(=O)C2CC2)nc1C", "viability": "99.6% (inactive)"},
      {"smiles": "N#CC1=C(SCC(=O)Nc2ccccc2)NC(=O)CC1c1ccc(O)cc1", "note": "(stereo not given)", "viability": "91.4% (inactive)"},
      {"smiles": "CCCCNc1cc(=O)n(C)c(=O)[nH]1", "viability": "104% (inactive)"},
      {"smiles": "CC(=O)Oc1ccc(N2C(=O)C3C(C2=O)C2(C)C=CC3(C)O2)cc1", "note": "(stereo not given)", "viability": "99% (inactive)"},
      {"smiles": "O=C(O)CCCC(=O)Nc1ccc(Cl)c(Cl)c1", "viability": "95.4% (inactive)"},
      {"smiles": "CC1=C(C(=O)OC(C)C)C(c2ccc(Br)s2)NC(=O)N1C", "note": "(stereo not given)", "viability": "70.6% (inactive)"},
      {"smiles": "CCOC(=O)N1CCN(C(=O)c2ccc3c(c2)N(CC)CCS3)CC1", "viability": "101% (inactive)"}
    ]},
    {"experiment": "viability of PTEN-null HCT116 cells – cell-based, HCT116 clonal line, CellTiter-Glo, pilot screen (AID 824);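 also: 0% = 20 µM Hyamine control and 100% = vehicle cell control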", "details": "HCT116 PTEN-deleted viability, 60 h, at 10 µM, hits give low values", "values": [
      {"smiles": "COC(=O)CN(c1ccccc1)S(=O)(=O)c1ccccc1", "viability": "99.8% (inactive)"},
      {"smiles": "CCCC(c1c(C)n(C)n(-c2ccccc2)c1=O)c1c(C)n(C)n(-c2ccccc2)c1=O", "viability": "103% (inactive)"},
      {"smiles": "O=C(Cn1cc2c(n1)CCCCC2)NCc1ccccn1", "viability": "90.8% (inactive)"},
      {"smiles": "CC(C)n1c(CCCO)nc2ccccc21", "viability": "88.1% (inactive)"},
      {"smiles": "O=C(CCCCCN1C(=O)C2C3C=CC(C3)C2C1=O)Nc1nccs1", "note": "(stereo not given)", "viability": "91.5% (inactive)"},
      {"smiles": "O=C(CSc1nc(-c2ccccc2)c(-c2ccccc2)o1)N1CCOCC1", "viability": "89.6% (inactive)"},
      {"smiles": "Cc1ccc2c(c1)c1c(n2CC(O)Cn2c(C)nc3ccccc32)C(=O)CCC1", "note": "(stereo not given)", "viability": "62.2% (inactive)"},
      {"smiles": "O=C(Cn1ncc2c(=O)oc3ccccc3c21)N1CCCN(Cc2ccccc2F)C1", "viability": "94.1% (inactive)"},
      {"smiles": "Cc1cccc(N2CCN(S(C)(=O)=O)CC2)c1C", "viability": "95.3% (inactive)"},
      {"smiles": "CCOC(=O)c1c(NC(=O)C2CCCN2S(=O)(=O)c2cccc3nsnc23)sc(C)c1C", "note": "(stereo not given)", "viability": "72.5% (inactive)"},
      {"smiles": "COc1ccc(C2N3CC4(C)CN2CC(C)(C3)C4)cc1OC", "note": "(stereo not given)", "viability": "101% (inactive)"},
      {"smiles": "Cc1ccc(C)c(SCC(=O)OCC(=O)c2ccco2)c1", "viability": "91.6% (inactive)"},
      {"smiles": "COc1ccc(-c2nc(CS(=O)(=O)CC(=O)Nc3ccc(Cl)cc3)c(C)o2)cc1", "viability": "49.6% (inactive)"},
      {"smiles": "CC(=O)c1ccc(-n2nncc2C)cc1", "viability": "95.6% (inactive)"},
      {"smiles": "CN(C)C(=O)CSc1nnc(-c2cccnc2)n1-c1ccccc1", "viability": "95.1% (inactive)"},
      {"smiles": "CC1CN(C(=O)c2cc3ccccc3oc2=O)CC(C)O1", "note": "(stereo not given)", "viability": "103% (inactive)"},
      {"smiles": "COc1cccc(/C=C2\\N=C(SC)SC2=O)c1OC", "viability": "105% (inactive)"},
      {"smiles": "COc1ccc(OC)c(N(CC(=O)O)S(=O)(=O)c2ccc(OC)c(OC)c2)c1", "viability": "94% (inactive)"},
      {"smiles": "O=C(c1ccc(Br)o1)N1CCN=C1SCc1cccnc1", "viability": "87.6% (inactive)"},
      {"smiles": "CCc1n[nH]c2c1/C(=N\\O)CC(C)(C)C2", "viability": "108% (inactive)"},
      {"smiles": "CC(=O)C1C(c2ccccc2Cl)NC(=O)NC1(O)C(F)(F)F", "note": "(stereo not given)", "viability": "102% (inactive)"},
      {"smiles": "CCC(C)NC(=O)CN(c1ccc2c(c1)OCO2)S(=O)(=O)c1c(C)n[nH]c1C", "note": "(stereo not given)", "viability": "99.4% (inactive)"},
      {"smiles": "CCOCCn1c(CN(Cc2ccccc2)Cc2ccccc2)nc2c1c(=O)n(C)c(=O)n2C", "viability": "57.6% (inactive)"},
      {"smiles": "COc1ccc(CN2CCN(c3cccc(C)c3C)CC2)cc1OC", "viability": "54% (inactive)"},
      {"smiles": "CCCc1cc(C(=O)N(C2CCCCC2)C2CCCCC2)no1", "viability": "80.8% (inactive)"},
      {"smiles": "CCCCNC(=O)c1cc(-c2ccc(OC)c(OC)c2)on1", "viability": "96.9% (inactive)"},
      {"smiles": "O=C(Cn1cnc2c(nnn2-c2ccccc2)c1=O)N1CCCc2ccccc21", "viability": "101% (inactive)"},
      {"smiles": "CCCCOC(=O)Nc1ccc(N2CCOCC2)cc1", "viability": "102% (inactive)"},
      {"smiles": "Cc1nc(-c2ccc(S(=O)(=O)N3CCCCCC3)cc2)cs1", "viability": "89.7% (inactive)"},
      {"smiles": "Cc1ccc(-n2c(SCC(N)=O)nc3c([nH]c4ccccc43)c2=O)cc1", "viability": "87.5% (inactive)"},
      {"smiles": "CCOC(=O)N1CCC(NC(=O)c2ccc3snnc3c2)CC1", "viability": "89.7% (inactive)"},
      {"smiles": "CN(CC(=O)NC1CCCc2ccccc21)S(=O)(=O)c1ccc2c(c1)c(=O)n(C)c(=O)n2C", "note": "(stereo not given)", "viability": "94% (inactive)"},
      {"smiles": "COc1ccc(C2C(C(=O)NC(C)C)c3ccccc3C(=O)N2C)cc1OC", "note": "(stereo not given)", "viability": "101% (inactive)"},
      {"smiles": "CCOC(=O)c1sc(NC(=O)C2CC2)nc1C", "viability": "95.1% (inactive)"},
      {"smiles": "N#CC1=C(SCC(=O)Nc2ccccc2)NC(=O)CC1c1ccc(O)cc1", "note": "(stereo not given)", "viability": "86.5% (inactive)"},
      {"smiles": "CCCCNc1cc(=O)n(C)c(=O)[nH]1", "viability": "96.5% (inactive)"},
      {"smiles": "CC(=O)Oc1ccc(N2C(=O)C3C(C2=O)C2(C)C=CC3(C)O2)cc1", "note": "(stereo not given)", "viability": "98.4% (inactive)"},
      {"smiles": "O=C(O)CCCC(=O)Nc1ccc(Cl)c(Cl)c1", "viability": "98.1% (inactive)"},
      {"smiles": "CC1=C(C(=O)OC(C)C)C(c2ccc(Br)s2)NC(=O)N1C", "note": "(stereo not given)", "viability": "77% (inactive)"},
      {"smiles": "CCOC(=O)N1CCN(C(=O)c2ccc3c(c2)N(CC)CCS3)CC1", "viability": "97% (inactive)"}
    ]}
  ]
}
